# AGP1-GFP MLPCN – alters AGP1-GFP fluorescence in TOR pathway yeast screen. S. cerevisiae AGP1-GFP multiplex flow cytometry, 3 h; GFP as percent of DMSO wells. GFP response vs DMSO, % at 10 µM. 320,000 tested, 0.02% active;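 active means GFP response relative to DMSO above a set limit, near screen average plus 3 SD, cut at about 150% in these data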;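 further: median GFP channel fluorescence of the gated AGP1 strain per well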
# LAP4 TOR yeast – alters LAP4-GFP fluorescence in TOR pathway yeast screen | S. cerevisiae LAP4-GFP multiplex, flow cytometry GFP, 3 h; median GFP as percent of DMSO wells | GFP response vs DMSO, % at 10 µM | 320,000 tested, 0.34% active | AID 2023;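 active means GFP response vs DMSO above a set limit, about the screen mean plus 3 SD, cut at about 150% in these data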
# CIT2-GFP yeast – modulators of TOR pathway CIT2-GFP in S. cerevisiae; 320,000 tested, 0.065% active; S. cerevisiae CIT2-GFP strain, flow cytometry, 3 h; 100 means same as DMSO wells; GFP response vs DMSO, % at 10 µM;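 active means GFP response relative to DMSO above a set limit, near the screen mean plus 3 SD, cut at about 150% in these data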;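 further: ratio of well median GFP fluorescence to mean of DMSO wells on the plate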
# RPL19A-GFP yeast – yeast TOR pathway RPL19A-GFP modulation; 330,000 tested, 0.3% active; percent response vs DMSO, % at 10 µM; S. cerevisiae RPL19A-GFP strain, flow cytometry, 3 h; hits give low values;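 active means percent response vs DMSO below 50%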;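 further: median channel GFP fluorescence of the barcoded RPL19A-GFP strain; ratio of sample median GFP to plate DMSO average so 100% = DMSO; lower means less RPL19A-GFP as with rapamycin TOR inhibition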
# MEP2-GFP yeast – yeast TOR pathway MEP2-GFP modulation; S. cerevisiae MEP2-GFP strain, flow cytometry GFP, 3 h; 100% = DMSO control level; GFP response vs DMSO, % at 10 µM; 330,000 tested, 0.51% active;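 active means GFP response versus DMSO above a set limit, roughly screen mean plus 3 SD, cut at about 180% in these data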;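 further: median GFP fluorescence of the barcode-gated MEP2-GFP cells per well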
# LAP4 cherry2 – reconfirmed LAP4-GFP TOR pathway modulator in yeast; shares compounds with LAP4 TOR yeast; S. cerevisiae LAP4-GFP strain, flow cytometry GFP, 3 h; GFP response vs DMSO, % at 10 µM; 590 tested, 20% active; AID 2621;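 active means GFP signal as percent of the solvent control above about 150%, meaning raised reporter expression, limit read from the data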;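 further: ratio of well median GFP fluorescence to plate DMSO mean so 100% = DMSO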
# MEP2 cherry2 – yeast MEP2-GFP modulation, second cherry pick. shares compounds with LAP4 TOR yeast. S. cerevisiae MEP2-GFP strain, flow cytometry GFP, 3 h. GFP response vs DMSO, % at 10 µM. 590 tested, 10% active. AID 2622;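 active means GFP signal above 150% of the solvent control wells, that is a rise of more than half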;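 further: median channel GFP fluorescence of all gated yeast cells per well; ratio of median GFP to plate DMSO average so 100% = DMSO level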
# RPL19A GFP CP2 – reconfirmed modulator of RPL19A-GFP TOR reporter in yeast. S. cerevisiae RPL19A-GFP strain, flow cytometry GFP, 3 h; hits give low values; 100% means same as DMSO wells. AID 2623. 590 tested, 3% active. shares compounds with LAP4 TOR yeast. GFP response vs DMSO, % at 10 µM;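 active means under 65% GFP response relative to DMSO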;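 further: median GFP channel fluorescence per well over the all cells gate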
# CIT2 GFP CP2 – yeast CIT2-GFP TOR reporter modulation, second cherry pick; shares compounds with LAP4 TOR yeast; S. cerevisiae CIT2-GFP strain, flow cytometry GFP, 3 h; DMSO control wells read 100%; GFP response vs DMSO, % at 10 µM; 590 tested, 8% active;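 active means GFP response vs DMSO above about 150%, limit read from the data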;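 further: median green fluorescence per well over all gated yeast cells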
# AGP1 GFP CP2 – yeast AGP1-GFP TOR reporter modulation, second cherry pick. percent response vs DMSO, % at 10 µM. AID 2643. S. cerevisiae AGP1-GFP strain, flow cytometry GFP, 3 h. shares compounds with LAP4 TOR yeast. 590 tested, under 10 active;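 active means over 150 percent of DMSO response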;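 further: median GFP channel fluorescence over all cells without mother daughter split; sample median GFP divided by mean DMSO control so 100% equals DMSO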
# s288c autofluor – compound is autofluorescent in yeast s288c cells | fluorescence change (kMESF span) at 33 µM | S. cerevisiae s288c, 520 nm autofluorescence, flow cytometry, 3 h; hits give high values; zero means same as solvent-only cells | 610 tested, under 10 active | shares compounds with LAP4 TOR yeast;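 active means fluorescence span over the dose series, or activity score, above about 33, limit read from the data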
# s288c autofl DR – TOR screen hit shows autofluorescence in yeast s288c; shares compounds with LAP4 TOR yeast; S. cerevisiae s288c parental, compound autofluorescence, flow cytometry, 3 h; fluorescence change (span) at 33 µM; 110 tested, under 10 active; AID 488829;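 active means fluorescence change span, or the activity score built from it, above 25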
# TORC1 bypass – wildtype yeast growth loss with TORC1 bypass cells unaffected. shares compounds with LAP4 TOR yeast. S. cerevisiae BY4741 spot growth rating, 48-72 h; hits give low values. growth rating (0-3) at 30 µM. 120 tested, under 10 active. AID 504456;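 active means growth rating at most 1 for wild type yeast while the TORC1 bypass strain still grows fully, rated 3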
# * marks the source's active call; other numbers are inactive results; nt = not tested or not shown; [ ] = another dose, or the depositor's remark. A selection: hits, their analogues and other compounds. The true share with any hit is near 0.93%.
SMILES,AGP1-GFP MLPCN,LAP4 TOR yeast,CIT2-GFP yeast,RPL19A-GFP yeast,MEP2-GFP yeast,s288c autofl DR,TORC1 bypass,others
CC(=O)N1NC(=Nc2ccccc2)SC1(C)C,80,95,90,62,133,nt,nt,LAP4 cherry2=115;MEP2 cherry2=101;RPL19A GFP CP2=96;CIT2 GFP CP2=96;AGP1 GFP CP2=98
CN1CCN(S(=O)(=O)c2ccc(NC(=O)C3CCCCC3)cc2)CC1,99,100,101,97,102,nt,nt,
COCCNc1nc(N)c([N+](=O)[O-])c(Nc2cccc(F)c2)n1,nt,nt,nt,nt,nt,0,3,
N/C(=N\OC(=O)c1cccc(Br)c1)c1ccccc1,63,178*,120,93,103,nt,nt,s288c autofluor=0.1
Nc1nc(Nc2ccccc2F)nc(Nc2cccc(F)c2)c1[N+](=O)[O-],nt,nt,nt,nt,nt,0.21,3,
COc1ccc(N2CCN(C(=O)c3ccc(C)cc3)CC2)c([N+](=O)[O-])c1,94,97,86,95,91,nt,nt,
CCn1c(O)c(N=NC(=O)CNc2ccc(C)cc2)c2ccccc21,102,97,97,103,95,nt,nt,
Cc1ccccc1/C(N)=N/OC(=O)c1ccc(F)cc1,91,103,97,97,100,nt,nt,
Nc1nc(NCc2ccccc2)nc(Nc2cccc(F)c2)c1[N+](=O)[O-],85,82,92,88,86,0.1,3,
CCC(C)Nc1nc(N)c([N+](=O)[O-])c(Nc2cccc(F)c2)n1 (stereo unspecified),nt,nt,nt,nt,nt,0.06,3,
Cn1nc(CC(=O)Nc2ncc(Br)s2)c2ccccc2c1=O,26,92,99,64,158,nt,nt,LAP4 cherry2=96;MEP2 cherry2=103;RPL19A GFP CP2=100;CIT2 GFP CP2=106;AGP1 GFP CP2=99
Cc1ccc(C(=O)/C=C\C(=O)c2ccc(C)cc2)cc1,84,168*,67,97,89,nt,nt,LAP4 cherry2=120;MEP2 cherry2=113;RPL19A GFP CP2=102;CIT2 GFP CP2=136;AGP1 GFP CP2=99
CCC(c1nnnn1CCc1ccccc1)N(Cc1ccco1)Cc1cc2cccc(C)c2[nH]c1=O (stereo unspecified),107,108,105,107,111,nt,nt,
CCOC(=O)c1sc(-c2cccc(C(F)(F)F)c2)nc1O,94,112,94,92,93,nt,nt,
COCCN(Cc1cccs1)S(=O)(=O)c1csc(C(N)=O)c1,93,89,95,94,93,nt,nt,
N#CC1(C#N)COC23CCCCC2C1(C#N)C(=N)O3 (stereo unspecified),92,99,99,98,105,nt,nt,
COCCCNC(=O)c1cc2c(=O)n3cccc(C)c3nc2n(C(C)C)c1=N,92,95,92,63,126,nt,nt,LAP4 cherry2=100;MEP2 cherry2=102;RPL19A GFP CP2=101;CIT2 GFP CP2=101;AGP1 GFP CP2=103
O=C(CN1C(=O)COc2ccccc21)N1CCCc2ccccc21,101,98,104,100,110,nt,nt,
O=C(Cn1cc(/C=C\[N+](=O)[O-])c2ccccc21)Nc1ccccc1,98,102,93,96,102,nt,nt,
O=C(OCc1cccc([N+](=O)[O-])c1)c1ccncc1,98,95,108,109,119,nt,nt,
C=C(C)CN(CC)C(=O)CN1C(=O)NC2(CCCc3ccccc32)C1=O (stereo unspecified),105,96,97,105,100,nt,nt,
COc1ccc(/C(C)=N/Nc2ccccc2Cl)c(O)c1,46,94,97,63,146,nt,nt,LAP4 cherry2=98;MEP2 cherry2=108;RPL19A GFP CP2=107;CIT2 GFP CP2=109;AGP1 GFP CP2=97
Cn1c(=O)c2c(ncn2CCOc2ccc(Br)cc2)n(C)c1=O,101,88,109,96,109,nt,nt,
CCN1/C(=C/C(C)=C/c2sc3ccccc3[n+]2CC)Sc2ccccc21,69,188*,61,50,102,nt,nt,s288c autofluor=2.1
CC(C)N1CCN(Cc2ccccc2-c2ccco2)CC1CCO (stereo unspecified),106,95,99,103,102,nt,nt,
SMILES,AGP1-GFP MLPCN,LAP4 TOR yeast,CIT2-GFP yeast,RPL19A-GFP yeast,MEP2-GFP yeast,s288c autofl DR,TORC1 bypass,others
COC(=O)CCN(C(=O)C1C2CC3CC(C2)CC1C3)c1ccccn1 (stereo unspecified),107,154*,96,95,93,nt,nt,LAP4 cherry2=111;MEP2 cherry2=126;RPL19A GFP CP2=101;CIT2 GFP CP2=122;AGP1 GFP CP2=102
O=C(Nc1ccc(NC(=O)c2cc3ccccc3o2)cc1)c1ccco1,98,93,101,106,105,nt,nt,s288c autofluor=0.3
Cc1cccn2c(=O)c3cc(C(=O)NC4CCCC4)c(=N)n(C4CCCC4)c3nc12,100,98,99,100,104,nt,nt,
CCOC(=O)c1c(N)nc(NC)nc1Nc1cccc(F)c1,nt,nt,nt,nt,nt,nt,3,
O=C(C1CCN(S(=O)(=O)c2cccs2)CC1)N1CCCCC1,96,90,98,94,100,nt,nt,
CCOC(=O)Cc1csc(NS(=O)(=O)c2ccc(C(F)(F)F)cc2)n1,108,109,107,99,106,nt,nt,
Cc1cc(C)c2cc(C(=O)N3CCC(Cc4ccccc4)CC3)[nH]c2c1,102,103,102,99,92,nt,nt,
Nc1nc(NCc2ccco2)nc(Nc2cccc(F)c2)c1[N+](=O)[O-],96,92,89,94,91,0.05,3,
CCN1CCN(C(=O)c2ccc(C)c(S(=O)(=O)Nc3cccc(C)c3)c2)CC1,111,103,166*,99,114,nt,nt,LAP4 cherry2=100;MEP2 cherry2=105;RPL19A GFP CP2=99;CIT2 GFP CP2=104;AGP1 GFP CP2=104
Cc1nnc(NC(=O)c2csc3c2CCCC3)s1,88,124,77,85,99,nt,nt,
Oc1cc(-c2ccncc2)cc2cccnc12,107,117,95,101,106,nt,nt,
CC(C)CCNC(=O)c1ccc2c(SCC(=O)O)c3c(nc2c1)CCC3,106,101,108,98,99,nt,nt,
Cc1nc(Nc2ccc(F)cc2)nc(Nc2ccc(F)cc2)c1[N+](=O)[O-],103,101,100,99,99,nt,nt,
O=C(C#Cc1ccccc1)c1ccco1,101,153*,77,88,128,nt,nt,LAP4 cherry2=156*;MEP2 cherry2=165*;RPL19A GFP CP2=85;CIT2 GFP CP2=128;AGP1 GFP CP2=118;s288c autofluor=0.61
CSCCC(C(=O)O)N1C(=O)c2ccc(C(=O)O)cc2C1=O (stereo unspecified),89,87,101,88,93,nt,nt,

# Screening results (PubChem)
